Assay [1] is described as follows: BET inhibitor-based combinations targeting novel dependencies in MECOM-rearranged (r) AML: MV-4-11 cell line (AID 2202233). Also: nearly all actives have a fitted effect of over 45% in size. In a few lines:
(§1)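 Activity is given as area under the curve and as Z-AUC, mean-centred within each cell line. It comes from 11-point dose curves normalized to DMSO and empty wells. CellTiter-Glo luminescence was read after 48 hr drug exposure of 500 cells/well.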

Assay [2] in a line: BET inhibitor-based combinations targeting novel dependencies in MECOM-rearranged (r) AML: OCI-AML3 cell line (AID 2202232). Also: nearly all actives have a fitted effect of over 35% in size. The following applies: Potency: OCI-AML3 viability. In a few lines:
(§2)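 Cells were plated at 500 per well and exposed to an 11-point dose series of each drug for 48 hr. Viability was measured by CellTiter-Glo luminescence, normalized to DMSO and empty-well controls, and summarized as AUC and per-cell-line Z-AUC.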

Assay [3] is described as follows: BET inhibitor-based combinations targeting novel dependencies in MECOM-rearranged (r) AML: UCSD-AML1 cell line (AID 2202235). Also: nearly all actives have a fitted effect of over 40% in size. The method, boiled down: as §1
The nature of assay [4]: BET inhibitor-based combinations targeting novel dependencies in MECOM-rearranged (r) AML: AML-191 cell line (AID 2202236; also: nearly all actives have a fitted effect of over 35% in size). In a few lines:
as §2

Assay [5] is described as follows: BET inhibitor-based combinations targeting novel dependencies in MECOM-rearranged (r) AML: HNT-34 cell line (AID 2202234). Also: nearly all actives have a fitted effect of over 35% in size. In a few lines: as §1
Assay [6] in a line: BET inhibitor-based combinations targeting novel dependencies in MECOM-rearranged (r) AML: AML-194 cell line (AID 2202237; also: nearly all actives have a fitted effect of over 40% in size). In a few lines: as §2

Records with an inconclusive call do not appear. Active and inactive are the calls of the source. Calls follow the shape of the dose curve; as a rule, active = well fitted curve in the direction sought with a large enough effect; inconclusive = small, poorly fitted or top-dose-only effect, or another doubt; inactive = no such curve, though single readings can be large; an effect the other way counts as inactive or inconclusive.
Potency is read from the fitted curve at half-maximal effect.

`Cn1cc(-c2cc(Oc3cc(F)c(NC(=O)C4(C(=O)Nc5ccccc5)CC4)cc3F)ccn2)cn1`: the Potency in assay [1] was 0.742 µM (active).

Turning to `CCCCN(CCCC)CCC(O)c1cc2c(Cl)cc(Cl)cc2c2cc(C(F)(F)F)ccc12` (stereo unspecified), the Potency in assay [1] was 18.6 µM (active).

As for `CO[C@H]1/C=C/O[C@@]2(C)Oc3c(C)c(O)c4c(O)c(c5c(c4c3C2=O)=NC2(CCN(CC(C)C)CC2)N=5)NC(=O)/C(C)=C/C=C/[C@H](C)[C@H](O)[C@@H](C)[C@@H](O)[C@@H](C)[C@H](OC(C)=O)[C@@H]1C`, the values for the Potency in assay [2] and in assay [4] were 16.6 µM (active) and 18.6 µM (active), respectively. For the same compound, in assay [3], the Potency entry was “inactive”.

Consider `N#Cc1c(N)nc(N)nc1N[C@H](c1nc2c(F)ccc(Cl)c2c(=O)n1-c1cccnc1)C1CC1`, for which the Potency in assay [2] is 6.61 µM (active); in assay [5] it was 16.6 µM (active); in assay [3], 5.9 µM (active).

In the case of `CN1CCN(c2nc(C3=C(c4c[nH]c5ccccc45)C(=O)NC3=O)c3ccccc3n2)CC1`, in assay [1], the Potency is 1.86 µM (active).

Consider `C=CC(=O)N1CCC(C2CCNc3c(C(N)=O)c(-c4ccc(Oc5ccccc5)cc4)nn32)CC1` (stereo unspecified), for which the Potency in assay [1] is 10.5 µM (active). In addition, the Potency entry in assay [3] is “inactive”.

Turning to `Cc1c(-c2ccc(-c3ccccc3F)cc2)nc2ccc(F)cc2c1C(=O)O`, the figures for the Potency in assay [1], in assay [3] and in assay [6] were 0.209 µM (active), 0.742 µM (active) and 0.662 µM (active), respectively. Besides, in assay [5], the Potency entry is “inactive”.

On to `Cc1ccc(Nc2cc(N[C@@H]3CCCC[C@@H]3N)nnc2C(N)=O)nc1C`, for which the Potency in assay [1] is 3.72 µM (active); in assay [5], 16.6 µM (active); in assay [6], 20.9 µM (active).

Turning to `Cc1ccc(Nc2nnc(Cc3ccncc3)c3ccccc23)cc1Br`, the Potency in assay [1] was 16.6 µM (active); in assay [5], 20.9 µM (active). In addition, in assay [3], the Potency result is “inactive”.

For `CCN1C(=O)CNc2ncc(-c3ccc(-c4ncn[nH]4)nc3C)nc21`, the Potency was 1.66 µM (active) in assay [1], 2.09 µM (active) in assay [5] and 0.186 µM (active) in assay [3].

Take `Cc1[nH]c(/C=C2\C(=O)Nc3ccc(S(=O)(=O)Cc4c(Cl)cccc4Cl)cc32)c(C)c1C(=O)N1CCC[C@@H]1CN1CCCC1`: the Potency in assay [1] is 5.9 µM (active); in assay [5] it was 18.6 µM (active); in assay [3], 8.33 µM (active); in assay [4] it was 9.34 µM (active); in assay [6], 9.34 µM (active).

As to `Clc1cc(Cl)cc(CNc2ncncc2-c2ccc3c(c2)OCO3)c1`, the Potency in assay [1] was 23.5 µM (active); in assay [6], 26.3 µM (active). For the same compound, the Potency result in assay [3] was “inactive”.

`C[C@@H](O)[C@@H](C)Oc1nc(Nc2ccc(S(=N)(=O)C3CC3)cc2)ncc1C(F)(F)F` (stereo partly specified): the Potency in assay [1] is 14.8 µM (active); in assay [3], 20.9 µM (active); in assay [4] it was 18.6 µM (active); in assay [6], 16.6 µM (active).

Take `Cc1ccc(-c2nc(N)nc3c2nnn3Cc2cccc(CO[C@H]3CCOC3)n2)o1`: the Potency result in assay [1], in assay [5], in assay [3] and in assay [6] was “inactive” throughout.

With `CONC(=O)Nc1ccc(-c2sc3c(c2CN(C)C)c(=O)n(-c2ccc(OC)nn2)c(=O)n3Cc2c(F)cccc2F)cc1`, the Potency result in assay [1], in assay [5], in assay [3] and in assay [6] was “inactive” throughout.

For the compound `CN(C)c1ccc(O)c2c1C[C@H]1C[C@H]3[C@H](N(C)C)C(=O)C(C(N)=O)=C(O)[C@@]3(O)C(=O)C1=C2O`, the Potency result in assay [1] and in assay [3] was “inactive” each time. The Potency in assay [5] is 13.2 µM (active).

Take `CC1=C2C[C@H]3[C@@H](CC[C@@H]4C[C@H](NS(C)(=O)=O)CC[C@@]43C)[C@@H]2CC[C@@]2(C1)O[C@@H]1C[C@H](C)CN[C@H]1[C@H]2C`: the Potency in assay [1] was 16.6 µM (active); in assay [5], 16.6 µM (active); in assay [6], 23.5 µM (active).

On to `COc1ccc(C2=N[C@H](c3ccc(Cl)cc3)[C@H](c3ccc(Cl)cc3)N2C(=O)N2CCNC(=O)C2)c(OC(C)C)c1`, for which the Potency in assay [1] was 23.5 µM (active); in assay [5] it was 23.5 µM (active); in assay [4], 26.3 µM (active). Further, in assay [3], the Potency entry is “inactive”.

Turning to `c1ccc(-c2cc(CCC3CCNCC3)c3ccccc3n2)cc1`, the Potency in assay [1] is 20.9 µM (active); in assay [5], 20.9 µM (active); in assay [3], 26.3 µM (active); in assay [4] it was 20.9 µM (active); in assay [6], 26.3 µM (active).

Take `O=C(Nc1ccc(OC(F)(F)Cl)cc1)c1cnc(N2CC[C@@H](O)C2)c(-c2ccn[nH]2)c1`: the Potency in assay [1] was 20.9 µM (active); in assay [5], 0.0105 µM (active); in assay [6], 18.6 µM (active). In addition, the Potency result in assay [3] is “inactive”.

Consider `Cc1c(CN2CCN(C(=O)[C@H](C)O)CC2)sc2c(N3CCOCC3)nc(-c3cnc(N)nc3)nc12`, for which the Potency in assay [1] is 0.525 µM (active); in assay [3], 0.0525 µM (active).

`NC(=O)c1cnc2[nH]ccc2c1NC1C2CC3C[C@H]1CC(O)(C3)C2` (stereo partly specified): the figures for the Potency in assay [1], in assay [5] and in assay [3] were 0.209 µM (active), 8.33 µM (active) and 0.833 µM (active), respectively.

Consider `COc1ccc2[nH]c(C(=O)N3CCC(CC(C)(C)O)CC3)cc2c1`, for which the Potency entry in assay [1], in assay [5], in assay [3] and in assay [6] was “inactive” throughout.

With `C[C@H]1CNC(=O)c2cnn3ccc(nc23)N[C@H](C)c2cc(F)ccc2O1`, the Potency in assay [1] is 1.32 µM (active); in assay [5] it was 0.833 µM (active); in assay [3], 0.833 µM (active).

On to `CCC1CCCCN1C(=O)n1ncc(C(O)(c2ccccc2)c2ccccc2)n1` (stereo unspecified), for which the Potency was 14.8 µM (active) in assay [1], 20.9 µM (active) in assay [3] and 14.8 µM (active) in assay [4].

On to `FC(F)(F)c1ccc(CNc2ccc(Cc3c[nH]c4ncc(Cl)cc34)cn2)cn1`, for which, in assay [1], the Potency was 0.934 µM (active). In addition, the Potency result in assay [3] and in assay [6] was “inactive” throughout.

These data come from PubChem BioAssay (NCATS).
